The nature of assay [1]: HepG2 liver cancer cell viability effects, profiling panel, resazurin fluorescence, 24 h, PK04 Diversity Set (AID 1172). Also: test concentration not given here. Conditions: higher = more signal.
Assay [2] in a line: basal S. cerevisiae growth modulation, no modifier, primary screen, OD600, strain BY4716, 24 h, basal condition (AID 1173). Conditions: OD600, 24 h, higher = more signal, called active from +8 up or from −8 down.
Assay [3] can be described thus: MM1S myeloma cell viability, profiling panel, resazurin fluorescence, basal, 24 h, PK04 Diversity Set (AID 1174).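 Also: MM1S multiple myeloma cell line; test concentration not given here.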 Conditions: higher = more signal, called active from +8 up or from −8 down.
Assay [4] concerns the target Dihydroorotate dehydrogenase (quinone), mitochondrial (Plasmodium falciparum (isolate 3D7)) (UniProt Q08210). As to the kind of experiment: PfDHODH enzyme inhibitors, primary screen, biochemical, C-terminal His tag, absorbance 600 nm (AID 1175).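 Also: recombinant parasite enzyme with a five histidine tag at its C terminus; test concentration not given here.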 The conditions noted are these: DCIP absorbance 600 nm, higher = more signal, called active from +8 up or from −8 down.
Assay [5] in a line: P. aeruginosa biofilm formation inhibitors, primary screen, strain PAO1, LB-PBS medium, absorbance 600 nm (AID 1176). Also: test concentration not given here. Conditions: P. aeruginosa PAO1 growth/biofilm, A600, 12 h; higher = more signal.
Assay [6] is described as follows: S. cerevisiae RM11-1a growth modifiers, primary screen, strain RM11-1a, OD600, basal, 24 h (AID 1177).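 Also: cultures grown under basal conditions with no added stressor; test concentration not given here.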 The conditions noted are these: OD600, 24 h, higher = more signal, called active from +8 up or from −8 down.
Assay [7] can be described thus: E. coli acrAB mutant growth effects, primary screen, E. coli filamentation inducers, strain DRC39, OD650, 24 h (AID 1178).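 Also: growth measured as culture turbidity by optical density at 650 nm; test concentration not given here.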 The conditions noted are these: higher = more signal, called active from +8 up or from −8 down.
A short description of assay [8]: E. coli acrAB mutant growth effects, primary screen, E. coli filamentation inducers, strain DRC39, OD650, 48 h (AID 1179).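 Also: screen aims at cell division blockers that make cells filament.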 The conditions noted are these: E. coli DRC39 delta-acrAB growth, higher = more signal, called active from +8 up or from −8 down.
Assay [9] is described as follows: RPMI8226 myeloma cell viability, profiling panel, resazurin fluorescence, basal, 24 h, PK04 Diversity Set (AID 1180).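 Also: RPMI8826 multiple myeloma cell line at 5000 cells per well; test concentration not given here.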 Conditions: higher = more signal.
In assay [10] the target is E3 ubiquitin-protein ligase XIAP (Homo sapiens) (UniProt P98170). Kind of assay: XIAP binders, primary screen, biophysical, small-molecule microarray, fluorescence 635 nm (AID 1181).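 Also: score merges 667 nm emission and signal to noise over triplicate slides.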 Conditions: small-molecule microarray binding, higher = more signal.

The source made the active and inactive calls. Unless noted, no rule for the calls is given here.

Sequence of Dihydroorotate dehydrogenase (quinone), mitochondrial (Plasmodium falciparum (isolate 3D7)) (Q08210 whole entry, looked up): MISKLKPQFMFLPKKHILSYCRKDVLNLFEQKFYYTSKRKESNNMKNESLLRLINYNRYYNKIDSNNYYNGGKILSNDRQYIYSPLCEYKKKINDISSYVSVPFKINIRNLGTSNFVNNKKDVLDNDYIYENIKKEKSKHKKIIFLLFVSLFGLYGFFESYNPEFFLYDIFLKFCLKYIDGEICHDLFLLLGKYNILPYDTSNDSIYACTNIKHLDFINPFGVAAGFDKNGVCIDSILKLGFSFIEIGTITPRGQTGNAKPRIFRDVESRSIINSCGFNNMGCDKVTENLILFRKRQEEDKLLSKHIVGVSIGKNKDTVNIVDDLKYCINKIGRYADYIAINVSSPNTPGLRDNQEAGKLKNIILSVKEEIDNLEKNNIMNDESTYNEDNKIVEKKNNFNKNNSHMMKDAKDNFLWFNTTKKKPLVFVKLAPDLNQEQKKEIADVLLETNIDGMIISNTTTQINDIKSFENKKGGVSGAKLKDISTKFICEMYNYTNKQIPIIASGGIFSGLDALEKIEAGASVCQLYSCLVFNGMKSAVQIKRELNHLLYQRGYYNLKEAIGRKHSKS
Sequence of E3 ubiquitin-protein ligase XIAP (Homo sapiens) (P98170 whole entry, looked up): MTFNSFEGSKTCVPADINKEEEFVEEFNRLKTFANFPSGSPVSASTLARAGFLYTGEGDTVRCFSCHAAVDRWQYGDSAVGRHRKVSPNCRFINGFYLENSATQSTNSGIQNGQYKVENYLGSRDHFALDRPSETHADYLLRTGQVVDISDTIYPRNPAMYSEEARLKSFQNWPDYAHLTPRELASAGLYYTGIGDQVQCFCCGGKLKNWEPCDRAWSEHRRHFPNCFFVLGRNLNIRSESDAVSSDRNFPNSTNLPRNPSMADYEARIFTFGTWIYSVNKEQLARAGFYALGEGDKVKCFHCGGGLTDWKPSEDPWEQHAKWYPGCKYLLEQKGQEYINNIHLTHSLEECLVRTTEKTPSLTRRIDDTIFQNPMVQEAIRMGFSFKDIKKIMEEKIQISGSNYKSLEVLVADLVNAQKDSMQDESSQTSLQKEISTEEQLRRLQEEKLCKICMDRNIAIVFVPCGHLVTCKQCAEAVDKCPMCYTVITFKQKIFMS

For the compound `COC(=O)c1nc2oc1CC[C@@H](CO)NC(=O)N(C)Cc1cnnn1C[C@H](Cc1ccccc1)NC2=O`, the z-score in assay [1] is 0.841; in assay [2], -1.07 (inactive); in assay [3], 1.09 (inactive); in [5], 0.383 (inactive); in assay [6], 0.477 (inactive); in [7], 0.218 (inactive). Moreover, the z-score in assay [8] was 1.12 (inactive); in [9] it was 1.47. Moreover, the composite z-score in assay [4] is -0.288 (inactive); in assay [10], -0.148.

Take `COCCOC(=O)N1C(=O)[C@@]2(c3cc(C#CC4=CCCCC4)ccc31)[C@H](C(N)=O)[C@H]1C(=O)O[C@H](c3ccccc3)[C@H](c3ccccc3)N1[C@@H]2c1ccccc1OCCO`: the z-score in assay [1] is -2.76; in assay [2], 0.132 (inactive); in [3], -4.34 (inactive); in assay [5] it was 2.21 (inactive); in assay [6], 1.23 (inactive); in assay [7], -1.4 (inactive). Moreover, the z-score is -1.23 (inactive) in [8] and -5.78 in assay [9]. Also, the composite z-score in assay [4] is -0.295 (inactive); in assay [10] it was 0.0899.

As for `Cc1ccc(S[C@]2(C(=O)NCC(F)(F)F)CC(=O)N(Cc3ccccc3C(F)(F)F)[C@@H]2c2ccc(CO)cc2I)cc1`, the z-score is 0.719 in [1]; -3.66 (inactive) in assay [2]; -2.62 (inactive) in [3]; -0.0623 (inactive) in [5]; -1.21 (inactive) in assay [6]; 0.506 (inactive) in assay [7]. In addition, the values for the z-score in assay [8] and in assay [9] were 1.21 (inactive) and -1.15, respectively. Further, the composite z-score in assay [4] was 0.196 (inactive); in [10] it was 0.531.

Turning to `C=C(COC)/C(=C/C[C@H](OC(=O)c1ccncc1)c1ccccc1OCCO)c1cnc2ccccc2c1`, the z-score was 2.02 in assay [1]; -0.865 (inactive) in [2]; 0.247 (inactive) in [3]; -0.104 (inactive) in [5]; -0.0351 (inactive) in assay [6]; 0.213 (inactive) in assay [7]. Further, the z-score is -0.121 (inactive) in assay [8] and 0.377 in [9]. Further, the composite z-score is -3.12 (inactive) in assay [4] and -0.0102 in assay [10].

Take `Cn1cccc1C(O)C1C=CC2C(=O)NC(=O)C2N1Nc1ccc(Cl)cc1Cl` (stereo not given): the z-score in assay [1] is -1.75; in assay [2], -3.53 (inactive); in assay [3], -1.86 (inactive); in [5], 1.69 (inactive); in assay [6], 0.441 (inactive); in [7], -1.09 (inactive). Further, the z-score was -1.28 (inactive) in [8] and -1.98 in assay [9]. Besides, the composite z-score is 0.121 (inactive) in assay [4] and 0.315 in assay [10].

As to `CN(C)CCCNC(=O)[C@@]1(c2ccc([N+](=O)[O-])cc2)CC(=O)N(CC23CC4CC(CC(C4)C2)C3)[C@@H]1c1ccc(CO)cc1I`, the z-score in assay [1] is -6.51; in assay [2], -16.9 (active); in [3], -9.05 (active); in assay [5] it was 0.277 (inactive); in [6], -20.9 (active); in assay [7], -1.46 (inactive). Moreover, the figures for the z-score in assay [8] and in [9] were -2.96 (inactive) and -6.63, respectively. The composite z-score in [4] is -0.173 (inactive); in assay [10] it was -0.0541.

Turning to `O=C1N(Cc2ccccc2)c2ccccc2[C@@H]2OC(c3ccc(OCCCO)cc3)=N[C@]12Cc1ccccc1`, the z-score is -0.408 in [1]; -0.87 (inactive) in assay [2]; -3.68 (inactive) in assay [3]; 1.25 (inactive) in assay [5]; 2.06 (inactive) in assay [6]; 1.29 (inactive) in assay [7]. Moreover, the z-score was 0.259 (inactive) in assay [8] and -2.78 in [9]. The results for the composite z-score in assay [4] and in assay [10] were 1.07 (inactive) and -0.0749, respectively.

Turning to `CCCCCCCCCCC(O)C1C=CC2C(=O)N(C)C(=O)C2N1NC(=O)OC(C)(C)C` (stereo not given), the z-score is -5.01 in assay [1]; -5.22 (inactive) in [2]; -4.74 (inactive) in [3]; 0.0337 (inactive) in [5]; 1.05 (inactive) in assay [6]; -0.235 (inactive) in [7]. The values for the z-score in assay [8] and in [9] were -1.45 (inactive) and -5.64, respectively. Besides, the composite z-score is 1.1 (inactive) in assay [4] and 0.109 in assay [10].

On to `O=C1O[C@H](c2ccccc2)[C@H](c2ccccc2)N2[C@H]1[C@@H](C(=O)Nc1nc3ccccc3s1)[C@]1(C(=O)Nc3ccccc31)[C@H]2c1ccc(OCCO)cc1`, for which the z-score in [1] was 0.0114; in assay [2], 0.445 (inactive); in assay [3] it was -1.08 (inactive); in assay [5], 3.02 (inactive); in assay [6], 1.68 (inactive); in assay [7], -0.476 (inactive). For the same compound, the results for the z-score in assay [8] and in [9] were 0.282 (inactive) and -2.02, respectively. In addition, the values for the composite z-score in assay [4] and in assay [10] were -1.8 (inactive) and -0.356, respectively.

`CC(C)(C)N1CC=CC23O[C@@H]4C=CCCOC(=O)C4[C@H]2C(=O)N(CCO)[C@@H]3C1=O` (stereo not given in full): the z-score in assay [1] was 0.388; in assay [2], 0.0947 (inactive); in assay [3], -0.512 (inactive); in [5], 0.345 (inactive); in assay [6] it was 0.451 (inactive); in assay [7], -1.02 (inactive). In addition, the z-score is -1.05 (inactive) in [8] and -1.13 in [9]. The composite z-score is 0.427 (inactive) in assay [4] and 0.072 in [10].

As to `O=C1NC(=O)C2C1C=CC(C(O)c1ccco1)N2Nc1ccccn1` (stereo not given), the z-score in [1] was -1.32; in assay [2] it was 0.461 (inactive); in assay [3] it was -1.68 (inactive); in [5] it was 0.956 (inactive); in [6] it was 0.254 (inactive); in assay [7], -0.457 (inactive). For the same compound, the z-score is -0.21 (inactive) in assay [8] and -1.09 in assay [9]. Also, the composite z-score in assay [4] is 0.257 (inactive); in assay [10], -0.0342.

On to `COc1ccc(NC(=O)O[C@H]2[C@H](OC(=O)Nc3ccccc3)[C@H](OC(=O)Nc3ccccc3)[C@@H](OC)O[C@@H]2CO)cc1`, for which the z-score was -1.05 in assay [1]; 0.593 (inactive) in assay [2]; -1.49 (inactive) in [3]; 0.509 (inactive) in [5]; 0.767 (inactive) in [6]; 0.124 (inactive) in assay [7]. Besides, the z-score was 0.0606 (inactive) in [8] and -0.936 in [9]. Besides, the figures for the composite z-score in assay [4] and in assay [10] were 1.59 (inactive) and -0.0599, respectively.

With `O[C@@H](Cc1ccccc1)[C@@H](/C=C/C1CC1)N(CC#Cc1ccccc1)Cc1cccc(Cl)c1`, the z-score in [1] was 2.5; in assay [2] it was 0.465 (inactive); in assay [3] it was 1.61 (inactive); in assay [5], -0.131 (inactive); in [6], 0.438 (inactive); in assay [7], 0.839 (inactive). Also, the z-score was 1.01 (inactive) in assay [8] and 2.06 in assay [9]. In addition, the composite z-score is -0.312 (inactive) in [4] and -0.0931 in [10].

These data come from PubChem BioAssay.
